NS1 inh: blocks influenza NS1 protein function. Potency, µM (doses to about 46.1 µM). 0.4% of 270,000 active. AID 2326; calls by dose curve; also: actives are rising curves; nearly all actives have a fitted effect of over 50% in size
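Read-out: OD600 growth recovery of NS1-expressing budding yeast. Cells grown overnight at 30C in -URA glucose medium, washed, resuspended and diluted 1:100 in 2% galactose assay medium, pH 6.0. Same strain lacking NS1 served as positive control.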
Cruzain inh noDet: blocks cruzain activity in detergent-free assay; P25779; purified cruzain, Z-FR-AMC fluorescence, no detergent; Potency, µM, most hits filed as inhibitors; 2.3% of 200,000 active; AID 1476; also: nearly all actives have a fitted effect of over 40% in size
Target sequence (P25779 123-467 limits assumed): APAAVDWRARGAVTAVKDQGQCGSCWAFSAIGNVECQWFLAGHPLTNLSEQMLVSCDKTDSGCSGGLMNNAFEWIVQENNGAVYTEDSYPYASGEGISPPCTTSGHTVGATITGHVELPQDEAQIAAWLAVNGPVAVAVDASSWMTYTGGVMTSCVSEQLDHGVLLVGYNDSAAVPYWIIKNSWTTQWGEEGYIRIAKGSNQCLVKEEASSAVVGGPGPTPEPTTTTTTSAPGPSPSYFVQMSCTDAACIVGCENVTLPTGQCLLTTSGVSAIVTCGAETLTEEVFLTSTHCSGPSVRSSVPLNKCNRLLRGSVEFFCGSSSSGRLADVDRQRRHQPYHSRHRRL
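Detergent-free condition (0.00005% Triton X-100) in acetate buffer pH 5.5 with DTT. 1.5 nM enzyme and compound were pre-mixed 15 min, then 2 uM Z-FR-AMC substrate added; reaction progress from fluorescence change between first and third reads (60 s).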
Cruzain Triton: cruzain (T. cruzi) inhibition with detergent | P25779 | purified cruzain, Z-FR-AMC fluorescence, 0.01% Triton | 0.43% of 200,000 active | Potency, µM, actives largely listed as inhibitors; also: nearly all actives have a fitted effect of over 40% in size
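Detergent-containing run (0.01% Triton X-100) in acetate buffer pH 5.5 with 5 mM DTT: enzyme at 1.5 nM final, 15 min compound preincubation at room temperature, then 2 uM Z-FR-AMC substrate. Activity taken as 60 s fluorescence increase at 360/450 nm.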
Large screens that a line does not name were inactive. Shown is part of a subset that was picked to be rich in hits. Unless noted, calls follow the shape of the dose curve; as a rule, active = well fitted curve in the direction sought with a large enough effect; inconclusive = small, poorly fitted or top-dose-only effect, or another doubt; inactive = no such curve, though single readings can be large; an effect the other way counts as inactive or inconclusive.

c1ccc(-c2ccc(C3=Nn4c(nnc4-c4cccs4)SC3)cc2)cc1	none (no result: Cruzain inh noDet, Cruzain Triton)
CN(C)c1ccc(C(CNS(=O)(=O)c2ccccc2)N2CCc3ccccc32)cc1 (stereo not given)	Cruzain inh noDet 16µM (no result: NS1 inh)
C[C@@H]1CC[C@@]2(OC1)O[C@H]1[C@@H](O)[C@H]3[C@@H]4CC[C@H]5C[C@@H](O[C@@H]6O[C@H](CO)[C@H](O[C@@H]7O[C@H](CO)[C@@H](O)[C@H](O[C@@H]8OC[C@@H](O)[C@H](O)[C@H]8O)[C@H]7O[C@@H]7O[C@H](CO)[C@@H](O)[C@H](O[C@@H]8O[C@H](CO)[C@@H](O)[C@H](O)[C@H]8O)[C@H]7O)[C@H](O)[C@H]6O)[C@H](O)C[C@]5(C)[C@H]4CC[C@]3(C)[C@H]1[C@@H]2C	Cruzain inh noDet inconclusive (no result: NS1 inh)
CCCCc1nn2c(=O)cc(COC(=O)c3ccccc3C)nc2s1	none (no result: NS1 inh)
Cc1ccc(S(=O)(=O)CC#CCOC(=O)c2ccc([N+](=O)[O-])cc2)cc1	Cruzain inh noDet 12.6µM, Cruzain Triton 14.1µM
CSc1cccc(NC(=O)C2CCN(S(C)(=O)=O)CC2)c1	none
Cc1cccc(OCCCC(=O)Nc2ccc(S(N)(=O)=O)cc2)c1C	Cruzain inh noDet inconclusive
CCOC(=O)c1ccccc1NC(=O)CCc1c(C)nc2ncnn2c1C	none (no result: NS1 inh)
COc1ccc(C2CC(c3ccc4ccccc4c3OC(C)=O)=NN2C(=O)/C=C/c2ccccc2)cc1 (stereo not given)	Cruzain inh noDet 7.94µM
COC(=O)c1ccc(Nc2nnc(-c3ccc(C)c(S(=O)(=O)N4CCN(C)CC4)c3)c3ccccc23)cc1	none (no result: NS1 inh)
CC(C)(C)C(=O)NC(=S)Nc1cc(C(F)(F)F)ccc1N1CCOCC1	none
Cc1ncc([N+](=O)[O-])n1CCN=[N+]=[N-]	none
COc1ccc(CNc2nc3c(-c4ccc(C)cc4)nnn3c3ccccc23)cc1	none (no result: NS1 inh)
N#Cc1ccsc1NC(=O)CSc1ncn[nH]1	none
O=c1ccsn1Cc1ccccc1	Cruzain inh noDet 13µM, Cruzain Triton inconclusive
COc1cccc(Cn2c(=O)c(-c3ccc(Cl)cc3)nc3cncnc32)c1	none (no result: NS1 inh)
CCOc1ccc(N2Cc3ccccc3C2)cc1	Cruzain inh noDet 15.8µM
COc1ccc(OC)c(NC(=O)CSc2nnc3ccc4ccccc4n23)c1	Cruzain inh noDet inconclusive (no result: NS1 inh)
COc1cccc(OCCCn2cc(/C=C3/C(=N)N4C=C(C)SC4=NC3=O)c3ccccc32)c1	Cruzain inh noDet 13µM
CN(C)c1ccc(-c2noc(-c3ccccc3O)n2)cc1	Cruzain inh noDet 25.1µM, Cruzain Triton 22.4µM
NS(=O)(=O)c1ccc(NC(=O)c2ccc(S(=O)(=O)N3CCc4ccccc43)cc2)cc1	none (no result: Cruzain inh noDet, Cruzain Triton)
O=C(CC1S/C(=N/N=C/c2c[nH]c3ccc(OCc4ccccc4)cc23)NC1=O)Nc1ccccc1 (stereo not given)	Cruzain inh noDet 6.31µM
COc1ccc(N2CCN(Cc3nnc(-c4cccc(Br)c4)o3)CC2)cc1	none (no result: NS1 inh)
CS(=O)(=O)N1CCC2(CCCN(c3cccc(-c4ccccc4)c3)C2)CC1	Cruzain inh noDet inconclusive (no result: NS1 inh)
O=C(O)COc1ccccc1/C=C1\SC(=Nc2ccc(F)cc2)N(c2ccc(F)cc2)C1=O	none (no result: Cruzain inh noDet, Cruzain Triton)
CCOc1ccccc1NC(=O)CSc1nc2c(c(=O)[nH]1)CCC2	none (no result: NS1 inh)
COc1ccc(-c2coc3cc4oc(=O)cc(C)c4cc23)cc1F	none
CCC1(CC)Cc2ccccc2-c2nc(-c3ccccc3)oc(=O)c21	Cruzain inh noDet inconclusive
Cc1cccc(C2=NN(c3ccccc3)[C@@H](C(=O)N3CCOC3=O)[C@@H]2c2ccc([N+](=O)[O-])cc2)c1	Cruzain inh noDet inconclusive (no result: NS1 inh)
Cc1ccc2nc(NC(=O)c3cccs3)sc2c1	none
CC(=O)OCc1nc2ccccc2s1	none
COc1ccccc1NC(=O)C1CCN(S(=O)(=O)c2ccc3[nH]c4c(c3c2)CCCCC4)CC1	Cruzain inh noDet 20µM (no result: NS1 inh)
COc1ccc(-c2csc3nc(C)n(-n4cccc4)c(=O)c23)cc1OC	none
CCCCSc1nc2c(cnn2-c2ccc(F)cc2)c(=O)[nH]1	none
CCOC(=O)c1sc(Nc2nc3c(F)cccc3s2)cc1C	Cruzain inh noDet 16µM
COc1ccc(-c2nc3cc(NC(=O)Cc4ccc(Cl)cc4)ccc3o2)cc1OC	Cruzain inh noDet inconclusive (no result: NS1 inh)
Cc1ccc(Cl)cc1NC(=O)Cn1nc(-c2cccs2)ccc1=O	none (no result: Cruzain inh noDet, Cruzain Triton)
CCOC(=O)COc1ccc2nsnc2c1Cl	NS1 inh inconclusive
CCOc1ccc(S(=O)(=O)N2CCN(c3ccc(Cl)c(Cl)c3)CC2)c2ccccc12	none (no result: NS1 inh)
CN(C)c1ccc(N=Cc2nc(-c3ccccc3)oc2OC(=O)c2cccc(Cl)c2)cc1	Cruzain inh noDet 20µM
CC(Sc1nc(N)cc(=O)[nH]1)C(=O)Nc1nc2c(s1)CCCC2 (stereo not given)	none (no result: Cruzain inh noDet, Cruzain Triton)
O=C(COC(=O)c1c2c(nc3ccccc13)CCCCC2)NCc1ccc2c(c1)OCO2	none
CCOC(=O)C1CCN(C(=O)Nc2ccc3nc(-c4ccco4)c(-c4ccco4)nc3c2)CC1	Cruzain inh noDet inconclusive, Cruzain Triton 14µM
Cc1c(Cc2ccccc2)c(=O)oc2c(CN(C)C)c(O)c(Cl)cc12	Cruzain inh noDet inconclusive, Cruzain Triton 20µM
CCCCCCC(=O)Nc1nc(C)c(-c2csc(Nc3ccccc3OC)n2)s1	Cruzain inh noDet 10µM
C[C@@H]1[C@@H](C)N1C[C@H](O)Cn1ccnc1[N+](=O)[O-] (stereo not given in full)	none
COc1ccc(-n2nnnc2SCC(=O)Nc2ccc(OC)cc2OC)cc1	none (no result: Cruzain inh noDet, Cruzain Triton)
COC(=O)C/C=C/[C@@H](C)[C@H](OC)c1c(Br)ccc2c1OCO2	none (no result: NS1 inh)
Cc1sc(NC(=O)c2cccs2)nc1-c1ccccc1	none
O=c1cnc2cnc(Nc3ccccc3)nc2n1CCc1ccccc1	none (no result: NS1 inh)
Cc1cccc(OCCn2cc(/C=N/NC(=O)c3ccncc3)c3ccccc32)c1	Cruzain inh noDet inconclusive
O=C(Nc1cc(-c2ccc(F)c(F)c2)no1)c1ccccc1F	Cruzain inh noDet 25.1µM (no result: NS1 inh)
Cc1cc(C)c2nc(NC(=O)c3ccc(S(=O)(=O)N4CCCC4)cc3)sc2c1	Cruzain inh noDet inconclusive (no result: NS1 inh)
Clc1ccc(/C=C/c2nc3ccccc3[nH]2)cc1	Cruzain inh noDet 15.8µM
CN(C)c1ccc(Nc2nc(N)c3ccccc3n2)cc1	none (no result: Cruzain inh noDet, Cruzain Triton)
N#CCCn1c(=O)c(-c2ccccc2)nc2cnc(N3CCOCC3)nc21	none (no result: NS1 inh)
COc1cccc(-c2ccc(C#N)c(SCC(=O)NCCc3cccc(Cl)c3)n2)c1	Cruzain inh noDet 32µM
Nc1c(C(=O)NCc2ccc(Cl)cc2)sc2nc(-c3ccc(F)cc3)ccc12	Cruzain inh noDet 10µM, Cruzain Triton 12.6µM (no result: NS1 inh)
C=C1C2CC[C@]3(CCC4[C@@]5(C)CCC[C@@]4(CN(CCO)C5)[C@@H]3C2)[C@@H]1O (stereo not given in full)	none (no result: NS1 inh)
COc1ccc(COc2cc(-c3cccc(OC)c3)nc3ccc(NC(C)=O)cc23)cc1	Cruzain inh noDet inconclusive
Cc1cc(C)cc(OCC(=O)Nc2ccc(N3CCN(C(=O)c4ccco4)CC3)cc2)c1	none
CCCCCCCCCCCCCCC[C@@H](O)[C@H](CO)NC(=O)CCCCCCC	none (no result: NS1 inh)
COc1ccc(OCCCn2cc(/C=C3/C(=N)N4C=C(C)SC4=NC3=O)c3ccccc32)cc1	Cruzain inh noDet 25µM
CC(=O)c1ccc(NC(=O)c2nc(-c3ccccc3)n(-c3ccc(Cl)cc3)n2)cc1	Cruzain inh noDet 13µM (no result: NS1 inh)
O=C(N/N=C/c1cc([N+](=O)[O-])ccc1O)c1ccc(COc2ccc3c(c2)CCC3)o1	none (no result: Cruzain inh noDet, Cruzain Triton)
COC(=O)CS(=O)(=O)c1nc2ccccc2nc1N1CCCCC1	none (no result: NS1 inh)
CCn1c(CN2CCN(c3cccc(Cl)c3)CC2)nc2c1c(=O)[nH]c(=O)n2C	none (no result: NS1 inh)
COC(=O)c1csc(C(=O)c2c[nH]c3ccccc23)n1	none (no result: NS1 inh)
COc1ccc(COc2cc(-c3cccc(OC)c3)nc3ccc(NC(=O)c4ccc(C)cc4)cc23)cc1	Cruzain inh noDet 7.94µM
